F-actin modifier: modifiers of cytoskeleton assembly; AID 836; actives 0.18% (n = 91,000); HUVEC TNFa F-actin phalloidin imaging, high content; inhibition, % at 2 µM;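 active = inhibition above the batch mean plus 3 SD and confirmed as a hit by visual image inspection, cut at about 30% in these data, passing the limit was not always enough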
E-sel TNF inh: TNF alpha driven E-selectin expression inhibition | AID 1246 | inhibition, % at 2 µM | actives 0.71% (n = 120,000) | HUVEC TNFa-induced E-selectin immunofluorescence, high content;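 active = inhibition above the batch mean plus 3 SD, and confirmed as a hit on visual image review, cut at about 43% in these data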
VCAM1 TNFa inh: reduces TNF alpha induced VCAM1 expression in HUVEC. actives 0.48% (n = 95,000). HUVEC TNFa-induced VCAM-1 immunofluorescence, high-content imaging. inhibition, % at 2 µM. AID 802;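 active = inhibition above the batch mean plus 3 SD, with images confirmed as a hit by eye, cut at about 37% in these data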
HUVEC tox TNFa: HUVEC cytotoxicity counter-screen, TNF alpha stimulated | HUVEC TNFalpha-stimulated, Hoechst cell count, imaging | cell count reduction, % at 2 µM | actives 0.17% (n = 93,000) | AID 848;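 active = cell count reduction exceeding the screen mean by over 5 SD, scaled to untreated wells per plate, cut at about 78% in these data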;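 note: cells counted after 24 h of TNF alpha exposure following the 1 h pretreatment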
A number is an active result; i = inactive; ? = inconclusive; nt = no result given. This is a sample that favours compounds with a hit; in the whole collection about 1% have one here.

SMILES | F-actin modifier | E-sel TNF inh | VCAM1 TNFa inh | HUVEC tox TNFa
O=c1c2c(-c3cccs3)csc2ncn1/N=C/c1ccc(OC(F)F)cc1 | i | i | i | i
COc1ccccc1-n1c(=O)[nH]c2c(C(N)=O)nc(C3CCCCC3)nc21 | i | 68.5 | i | i
COc1cc(-c2nnc(SCc3cc(=O)oc4cc(C)ccc34)o2)cc(OC)c1OC | i | i | i | i
CN(CC(=O)N1CCN(c2ccc(F)cc2)CC1)S(=O)(=O)c1ccc2c(c1)c(=O)n(C)c(=O)n2C | nt | i | nt | nt
COc1ccc(N2CCN(C(=O)C(C)(C)Oc3ccc(Cl)cc3)CC2)cc1 | i | nt | i | 78
CCN(CC)c1ccc2cc(-c3nnc(-c4ccc(Br)cc4)o3)c(=O)oc2c1 | i | i | i | i
O=C(Nc1ccccc1)N1CC=C(c2ccccc2)CC1 | i | i | i | i
Nc1ccc2c3c(cccc13)CC2 | 51 | nt | i | i
CCOC(=O)c1nnc(-c2ccc(C)cc2)nc1Oc1ccc(Cl)cc1Cl | i | 62.7 | i | i
CCC(CC)n1[nH]c(=O)c2c(C)cc(C)nc21 | i | i | i | 81.0
CCCCCCCCn1c2c(c(=N)c3ccccc31)CCC2 | nt | i | nt | nt
O=C(c1cnccn1)N(Cc1ccco1)C1(C(=O)NC2CCCCC2)CCCCC1 | i | i | i | i
O=c1[nH]c2cc(NCCO)c([N+](=O)[O-])cc2[nH]1 | nt | 73 | nt | nt
C=CCn1c(NC(C)c2cc(Cl)ccc2O)nc2ccccc21 (configuration not stated) | i | nt | i | i
Cc1ccc(C(=O)NCC2CCCO2)cc1N1CCCC1=O (configuration not stated) | i | 66 | i | i
COc1ccc(/C=C/C(=O)Nc2ccc(OC)nc2)cc1 | nt | i | nt | nt
O=C1N(c2ccccc2)C2CS(=O)(=O)CC2N1c1ccc(Br)cc1 (configuration not stated) | i | 99.7 | i | i
FC(F)(F)c1cnc2c(-c3ccccc3)n[nH]c2c1 | nt | 68 | nt | nt
CCOC(=O)N1CCN(C(=O)C(C)(C)Oc2ccc(Cl)cc2)CC1 | i | nt | i | i
COc1ccc(N(C(=O)c2ccco2)S(=O)(=O)c2ccccc2)cc1 | i | i | i | i
O=C(c1cccc(C(F)(F)F)c1)N1CCCC1 | i | i | i | i
CC1CC(=O)NN=C1c1ccc(N(C)C)c([N+](=O)[O-])c1 (configuration not stated) | i | i | i | i
COc1ccccc1NC(=O)c1ccc(S(=O)(=O)N2CCCC2)cc1 | i | 99.5 | i | i
Cc1ccc2nc(-c3ccc(NS(C)(=O)=O)cc3)cc(-c3ccccc3)c2c1 | i | i | i | nt
O=S(=O)(NCC(c1ccco1)N1CCN(c2ccccc2F)CC1)c1ccc2c(c1)OCCO2 (configuration not stated) | nt | i | nt | nt
SMILES | F-actin modifier | E-sel TNF inh | VCAM1 TNFa inh | HUVEC tox TNFa
COCCOC(=O)c1[nH]c2c(c1C)C(=O)CC(c1ccc(F)cc1)C2 (configuration not stated) | i | nt | i | i
O=C(O)COc1ccc(/C=N/n2cnc3scc(-c4cccs4)c3c2=O)cc1 | nt | 92.8 | nt | nt
CCOC(=O)C1=C(CSc2nccn2C)NC(=O)NC1c1ccc2c(c1)OCO2 (configuration not stated) | i | i | i | i
C=CCn1c(COc2cccc(C)c2C)nnc1SCC(=O)N1CCN(c2ccccc2)CC1 | nt | 68 | nt | nt
Cc1cccc(CS(=O)(=O)c2nnc([C@H](Cc3ccccc3)NC(=O)OC(C)(C)C)o2)c1 | i | i | 58.0 | i
CCOc1cc(C2CC(=O)N3CN(C4CCCCC4)CSC3=C2C#N)ccc1O (configuration not stated) | i | nt | i | 82.2
c1ccc(-n2c(-c3ccncc3)nnc2-c2ccco2)cc1 | i | i | i | i
c1ccc(-n2c(-c3ccncc3)nnc2N2CCOCC2)cc1 | i | 60 | i | i
Cc1ccc2[nH]c3c(c2c1)CCC3=O | i | i | 50 | i
Cc1cc(C(=O)Nc2nc3c(s2)CCCC3)no1 | nt | 40 | i | i
Cc1cc(C(=O)Nc2ccccc2C#N)n(-c2ccccc2)n1 | i | nt | i | i
CCCS(=O)(=O)c1nnnn1-c1cccc(OC)c1 | nt | 98 | nt | nt
CCn1c(SCC(=O)N2CCN(c3cccc(Cl)c3)CC2)nc2ccccc2c1=O | i | i | 96 | i
CCN(CC)S(=O)(=O)c1ccc(NC(=O)C(C)N(c2ccc(OC)cc2)S(C)(=O)=O)cc1 (configuration not stated) | ? | i | ? | 100.0
Cc1ccc(CC2SC(=O)NC2=O)cc1Cl (configuration not stated) | nt | i | nt | nt
COC(=O)c1cc(COC(=O)c2ccc(OC)c(S(=O)(=O)N3CCCC3)c2)oc1C | i | nt | i | 96
O=C(NCCC1=CCCCC1)c1ccc(CN2CCOCC2)cc1 | i | i | i | i
COc1ccc(-c2nc(CS(=O)CC(=O)NCc3cccnc3)c(C)o2)cc1 (configuration not stated) | i | nt | i | 82
CCCOc1ccc(C(=O)C(c2ccccc2)N2CCOCC2)cc1 (configuration not stated) | nt | i | i | i
COc1ccc(N2CCN(CCCNC(=S)Nc3c(C)cccc3C)CC2)cc1 | nt | i | nt | nt
CCn1nc(C)c(NC(=O)CC23CC4CC(CC(C4)C2)C3)c1C | nt | i | nt | nt
COc1ccc(-c2cc(=O)[nH]c(NCc3ccccc3)n2)cc1 | i | i | 100.0 | 99.3
O=S(=O)(c1ccc(Br)s1)N1CCN(c2ccccc2)CC1 | 35.6 | i | 84.5 | i
O=C(Nc1ccc(Cl)cc1)Nc1nnc(CSc2ccc(Cl)cc2)s1 | nt | 64 | nt | nt
CCn1c(SCC(=O)NCC(=O)Nc2ccc(F)cc2)nnc1-c1cccs1 | i | nt | i | i
SMILES | F-actin modifier | E-sel TNF inh | VCAM1 TNFa inh | HUVEC tox TNFa
Cc1cc(NC(=O)C2C3C=CC(C3)C2C(=O)O)no1 (configuration not stated) | ? | i | ? | 100.0
COc1ccc(Nc2cc(C(=O)NCCCN3CCOCC3)c3ccccc3n2)cc1OC | 34.7 | i | i | i
NS(=O)(=O)c1ccc(N2N=C(c3ccccc3)CC2c2ccccc2)cc1 (configuration not stated) | nt | i | nt | nt
CCOc1ccc(C(=O)C(c2ccccc2)N2CCOCC2)cc1 (configuration not stated) | i | nt | 75.9 | i
O=C(CSc1nnc(-c2cccs2)n1Cc1ccccc1)NCc1ccc2c(c1)OCO2 | i | i | i | i
COC(=O)Sc1nc(N2CCOCC2)c2c(c1C#N)CC(C)(C)OC2 | i | nt | 41 | i
COc1ccc(CCNC(=O)c2ccc(N(C)S(=O)(=O)c3ccc(C)cc3)cc2)cc1OC | nt | i | nt | nt
Cn1c(CCNC(=O)c2ccc(Cl)c(Cl)c2)nnc1SCc1ccc(Cl)c(Cl)c1 | i | 100 | i | i
CCCOc1ccc(C(=O)C(CN2CCOCC2)c2ccccc2)cc1 (configuration not stated) | i | i | 50.0 | i
COc1cccc(-n2c(SC3CCOC3=O)nc3ccccc3c2=O)c1 (configuration not stated) | i | 96 | i | i
Cc1ccc(C(=O)COC(=O)c2ccc3c(c2)C(=O)N(c2cccc4ncccc24)C3=O)cc1C | i | i | i | i
c1ccc(Cn2c(SCCN3CCOCC3)nnc2-c2cccnc2)cc1 | i | i | i | i
O=C(CSc1nc2ccccc2c(=O)n1-c1ccccc1)NCc1ccco1 | i | i | i | 88
COc1ccccc1NC(=S)N(Cc1ccco1)Cc1cc2cccc(C)c2[nH]c1=O | nt | 61 | nt | nt
O=C(CSc1ccc2nnc(-c3ccncc3)n2n1)Nc1nccs1 | nt | i | nt | nt
COC(=O)c1sc(NC(=O)CCCn2nc([N+](=O)[O-])cc2C)c(C(=O)OC)c1C | nt | i | nt | nt
Cc1cc2ccccc2c(=O)n1CC(=O)N1CCN(c2cccc(Cl)c2)CC1 | nt | i | nt | nt
S=c1[nH]nc(-c2ccc3c(c2)OCO3)n1-c1ccccc1 | nt | i | nt | nt
CC(NC(=O)c1ccc(Br)cc1)C(=O)NC1=NCCS1 (configuration not stated) | nt | i | nt | nt
